Measured values: PubChem BioAssay (NCATS)
Values joined by “and” are separate entries in the source; they are usually repeats but may differ in a detail not shown here. Identical values can stand only once. Results filed as inconclusive are left out. Unmarked numbers belong to inactive results. Active and inactive are the calls of the source. Calls follow the shape of the dose curve; as a rule, active = well fitted cell-killing curve with a large enough effect; inconclusive = small, poorly fitted or top-dose-only effect; inactive = flat fitted curve, though single readings scatter.

experiment: Cellular viability qHTS for adrenocortical cancer (ACC) cell line SW-13 (AID 1963989); details: SW-13 ACC cells viability, CellTiter-Glo, 48 h; activity (max response): stronger effect = lower value; also: nearly all actives have a fitted effect of over 65% in size;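 as to activity (max response): cells grown in serum-free medium with ITS supplement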
In short: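 IC50 and maximal-response values come from four-parameter logistic fits of titration data. SW-13 cells in serum-free medium received compounds (up to 46 uM final) for 48 h before CellTiter-Glo luminescence.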
% is scaled to controls: 0 for no effect and ±100 for the full control effect; potency is read from the fitted curve at half-maximal effect.

| Structure (SMILES) | activity (max response) | Potency |
| --- | --- | --- |
| NC(=O)NC1NC(=O)NC1=O (stereo not given) | 10.7% | – |
| O=c1[nH]c(=O)c2ccccc2o1 | 6.04% | – |
| NS(=O)(=O)c1ccc(NC(=O)CCC(=O)O)cc1 | 4.28% | – |
| CN1Cc2cc(C(=O)N3CCC(C4CCNCC4)CC3)ccc2N[C@@H](CC(=O)O)C1=O | 10.2% | – |
| OC[C@H]1O[C@@H](n2cnc3c2NC=NC[C@H]3O)C[C@@H]1O | 12.8% | – |
| O=C(Oc1ccccc1)c1ccccc1O | 1.95% | – |
| CCCCCCCCCCOc1cc2c(=O)c(C(=O)OCC)c[nH]c2cc1OCC | 0.0943% | – |
| CCNC(=O)/C=C/c1cccc(Br)c1 | -10.3% | – |
| CC[C@@]1(c2ccccc2)NC(=O)N(C)C1=O | 8.31% | – |
| FC(F)(F)C(Cl)Br (stereo not given) | -8.02% | – |
| C[C@H]1[C@H](NC(=O)/C(=N/OC(C)(C)C(=O)O)c2csc(N)n2)C(=O)N1S(=O)(=O)O (stereo in doubt) | 8.46% | – |
| O=C(O)c1ccc(S(=O)(=O)N(Cl)Cl)cc1 | 9.06% | – |
| O=C(O)CCCCCCCC(=O)O | 10.6% | – |
| CC1CCN(CCCC(=O)c2ccc(F)cc2)CC1 | -0.695% | – |
| CC(=O)Nc1ccccc1 | -1.24% | – |
| CCOc1ccc(NC(C)=O)cc1 | -8.62% | – |
| CCn1ccc(NS(=O)(=O)c2ccc(N)cc2)nc1=O | 11.1% | – |
| O=C(Nc1ccc(Cl)cc1)Nc1ccc(Cl)c(Cl)c1 | – | 2.59 µM (active) |
| CCCN(CCC)S(=O)(=O)c1ccc(C(=O)O)cc1 | 9.34% | – |
| CC(=O)Nc1ncc([N+](=O)[O-])s1 | 10.5% | – |

| Structure (SMILES) | activity (max response) | Potency |
| --- | --- | --- |
| CC(C)CCCC(C)N (stereo not given) | 3.28% | – |
| CC[C@H]1OC(=O)[C@H](C)[C@@H](O[C@H]2C[C@@](C)(OC)[C@@H](O)[C@H](C)O2)[C@H](C)[C@@H](O[C@@H]2O[C@H](C)C[C@H](N(C)C)[C@H]2O)[C@](C)(O)C[C@@H](C)CN(C)[C@H](C)[C@@H](O)[C@]1(C)O | -23.1% | – |
| NC(N)=NS(=O)(=O)c1ccc(N)cc1 | 7.35% | – |
| CC(C)=CCC/C(C)=C/CC/C(C)=C/CCC(=O)OC/C=C(\C)CCC=C(C)C | 14.2% | – |
| Cn1c(=O)c2[nH]cnc2n(C)c1=O | -5.93% and 14.5% | – |
| Cc1sccc1Br | -3.04% | – |
| CCC(=O)Nc1ccc(O)cc1 | 0.747% | – |
| C/C=C/C(=O)N(CC)c1ccccc1C | 5.92% and 3.5% | – |
| Nc1nc(=O)n([C@@H]2O[C@H](CO)[C@@H](O)[C@@H]2F)cc1I | 8.37% | – |
| CN(C)C(=O)c1cc2cnc(Nc3ccc(N4CCNCC4)cn3)nc2n1C1CCCC1 | -9.21% | – |
| CCn1cc(C(=O)O)c(=O)c2cnc(N3CCCC3)nc21 | -7.72% | – |
| Cc1cccc(C)c1NC(=O)c1ccccc1C(=O)O | 8.06% | – |
| O=C(NCN1CCOCC1)c1cnccn1 | -5.4% | – |
| CN1[C@@H]2CC[C@H]1CC(OC(=O)c1c[nH]c3ccccc13)C2 (stereo not given in full) | -7.55% | – |
| CNc1c2c(nn1C)CCCC2 | -0.416% | – |
| O=C1NCC2(CCN(CCc3ccccc3)CC2)O1 | 4.78% | – |
| [O-][n+]1cccc(/C(Cl)=N/OC[C@@H](O)CN2CCCCC2)c1 | 9.86% | – |
| O=C(O)C(=O)Nc1cccc(-c2nn[nH]n2)c1 | 14.5% and 11% | – |
| OC1(c2ccc(Cl)cc2)CCNCC1 | 11.1% | – |
| Cc1cccc(-c2nn3c(c2-c2ccnc4ccc(C(N)=O)cc24)CCC3)n1 | 14.6% | – |
